# Data taken from article PMC5540273 (PLoS ONE, 2017).
# Assays:
# Settings in all cases: concentration: 1 μM, replicates: in singlicate; n = 1
# [1] = test system: T1, PCTK2
# T1 construct: gene CDK17
# [2] = test system: T2, PCTK3
# T2 construct: gene CDK18
# [3] = test system: PDGFRA
# [4] = test system: PDGFRB
# [5] = test system: PDPK1
# [6] = test system: PFTAIRE2
# [7] = test system: T3, PFTK1
# T3 construct: gene CDK14
# [8] = test system: PHKG1
# [9] = test system: PHKG2
# [10] = test system: PIK3C2B
# [11] = test system: PIK3C2G
# [12] = test system: PIK3CA
# [13] = test system: PIK3CB
# [14] = test system: PIK3CD
# [15] = test system: PIK3CG
# [16] = test system: T4, PIK4CB
# T4 construct: gene PI4KB
# [17] = test system: PIKFYVE
# [18] = test system: PIM1
# [19] = test system: PIM2
# [20] = test system: PIM3
# 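Note: KINOMEscan kinase panel screen.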
Compound,%Inh [1],%Inh [2],%Inh [3],%Inh [4],%Inh [5],%Inh [6],%Inh [7],%Inh [8],%Inh [9],%Inh [10],%Inh [11],%Inh [12],%Inh [13],%Inh [14],%Inh [15],%Inh [16],%Inh [17],%Inh [18],%Inh [19],%Inh [20]
Cl.c1ccc(-c2ccc3c(Nc4ccc5[nH]ncc5c4)ccnc3c2)nc1 [GW440137],14%,20%,90%,89%,0%,12%,19%,0%,0%,3%,0%,6%,0%,2%,5%,0%,7%,0%,0%,9%
C[C@@H](Oc1cc(-n2cnc3cc(-c4ccnc(NCCS(C)(=O)=O)c4)ccc32)sc1C(N)=O)c1ccccc1Cl [GSK907232],9%,25%,71%,97.4%,28%,14%,12%,0%,2%,0%,0%,0%,0%,39%,1%,9%,0%,19%,0%,27%
CC(=O)N1CCN(c2ccc(Nc3nccc(-c4sc(C(C)C)nc4-c4cccc(NS(=O)(=O)c5cccc(Cl)c5)c4)n3)cn2)CC1 [GSK1660437],99.9%,100%,73%,99%,0%,49%,57%,0%,0%,0%,0%,0%,13%,0%,0%,0%,0%,0%,0%,89%
CCn1c(-c2nonc2N)nc2c(C#CC(C)(C)O)ncc(OCCCCN)c21.O=C(O)C(F)(F)F.O=C(O)C(F)(F)F [GSK507274],0%,0%,0%,25%,0%,6%,32%,5%,0%,0%,11%,0%,0%,0%,0%,0%,88%,69%,85%,78%
O=C(Nc1cccc(-c2nn3ccccc3c2-c2ccnc(Nc3cccc(F)c3)n2)c1)c1c(F)ccc(F)c1Cl [GSK357952],0%,9%,18%,99.7%,36%,20%,2%,0%,0%,0%,21%,0%,0%,0%,0%,24%,0%,10%,0%,0%
CCn1c(-c2nonc2N)nc2c(C#CC(C)(C)O)nc(OC[C@H](N)c3ccccc3)cc21 [GSK943949],0%,0%,11%,5%,0%,0%,0%,0%,5%,0%,11%,0%,0%,0%,0%,0%,60%,0%,23%,0%
c1ccc(-c2cnc3nccnn23)cc1 [AH20685],0%,15%,0%,23%,0%,0%,0%,40%,0%,0%,0%,0%,0%,0%,0%,0%,0%,0%,0%,9%
O=C(Nc1n[nH]c2nc(-c3ccc(O)cc3)ccc12)C1CC1 [SB-710363],56%,6%,48%,32%,5%,28%,14%,5%,0%,0%,0%,0%,0%,0%,2%,20%,0%,45%,89%,81%
CN1CCN(Cc2cccc(-c3ccc4c(Nc5ccc(Oc6ccccc6)cc5)ccnc4c3)c2)CC1 [GW578342],69%,20%,94.3%,98.9%,0%,14%,23%,1%,0%,0%,0%,0%,0%,30%,1%,0%,16%,0%,0%,0%
FC(F)(F)c1ccc(/C=C/c2cncnc2Nc2ccc3[nH]c(Cc4ccccc4)nc3c2)cc1 [GW709199],0%,4%,0%,0%,0%,33%,15%,43%,0%,0%,0%,0%,0%,0%,0%,0%,8%,0%,22%,0%
